D1 antag = human D1 dopamine receptor antagonism; HEK293 TREx D1 cells, calcium flux, dopamine EC80; stronger effect = lower value; P21728; activity change, negative = inhibition, % at 10 µM; actives 3.2% (n = 360,000); in the data active = activity change below about -30%; note: % is set by controls: 0 for no effect and ±100 for the full control effect
Target sequence (P21728 whole entry, looked up): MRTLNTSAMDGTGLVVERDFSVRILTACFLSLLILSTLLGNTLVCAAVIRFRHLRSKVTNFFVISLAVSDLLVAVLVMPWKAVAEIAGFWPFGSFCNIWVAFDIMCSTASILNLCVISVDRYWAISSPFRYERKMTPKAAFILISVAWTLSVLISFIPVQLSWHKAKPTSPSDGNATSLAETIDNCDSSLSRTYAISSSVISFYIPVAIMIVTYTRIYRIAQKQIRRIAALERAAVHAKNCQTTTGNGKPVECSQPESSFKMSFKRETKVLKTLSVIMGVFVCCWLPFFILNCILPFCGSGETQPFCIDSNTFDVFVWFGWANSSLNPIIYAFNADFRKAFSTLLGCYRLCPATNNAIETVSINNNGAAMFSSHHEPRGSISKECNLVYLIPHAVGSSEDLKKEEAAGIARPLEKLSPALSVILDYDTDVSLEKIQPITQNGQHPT
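After overnight tetracycline induction at 30 C, force-coupled D1 HEK293 cells took up a no-wash calcium dye at room temperature. Compounds were added and monitored 180 s, and the response to EC80 dopamine was then recorded.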
D1 ag = agonists of human D1 dopamine receptor | P21728 | HEK293 T-REx D1 cells, calcium flux, agonist mode | activation, % at 2 µM | actives 1% (n = 360,000) | AID 504660; in the data active = activation above about 30%; note: 0% is about no effect
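Inducible HEK293 T-REx D1 cells, force-coupled to calcium signalling, were plated at 4000 cells/well with tetracycline and held overnight at 30 C. After no-wash calcium dye loading, compound-evoked calcium rise over 180 s flagged agonists.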
D3 antag = antagonists of human D3 dopamine receptor. D3R cells, DiscoveRx beta-arrestin luminescence, antagonist mode; stronger effect = lower value. actives 2.5% (n = 360,000). max response, negative = inhibition, %. P35462; in the data active = max response below about -50%; inconclusive = no clear call, values can overlap the other calls; note: % is set by controls: 0 for no effect and ±100 for the full control effect
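Cells plated overnight at 1500 cells/well, then exposed to library compounds with dopamine controls for 90 minutes at 37 degrees C. DiscoveRx reagent added for 30–60 minutes at room temperature; luminescence read, quantitative HTS format.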
D3 ag = D3 dopamine receptor (human) agonism; P35462; D3R DiscoveRx beta-arrestin cells, luminescence, 90 min; max activation, %; actives 0.58% (n = 410,000); AID 652048; in the data active = max activation above about 30%; note: 0% is about no effect
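Agonist mode: compounds and dopamine controls were applied to plated cells for 90 min at 37 degrees C after an overnight attachment at 1500 cells/well. Luminescent read-out followed 30 - 60 minutes at room temperature with DiscoveRx detection reagent.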
D1 potentiator = human D1 dopamine receptor positive modulation; actives 0.036% (n = 360,000); potentiation, % at 10 µM; P21728; AID 504651; HEK293 TREx D1 cells, calcium flux, dopamine EC20 potentiation; in the data active = potentiation above about 30%; note: 0% is about no effect
* hit, by the source's call; ? = inconclusive; . = no result given. Shown are actives, neighbours in structure and some others; about 6% of the full set was active somewhere.

SMILES	D1 antag	D1 ag	D3 antag	D3 ag	D1 potentiator
C=CCNC(=O)c1onc(CSc2ccc(Cl)cc2)c1C(=O)O	6	0	-1	12	0
Cc1cccc(N2CCN(C(=O)C3CCC(CNS(=O)(=O)c4cccs4)CC3)CC2)c1C (stereo not drawn)	-4	-3	2	13	-1
C[C@H]1CN([C@@H](C)CO)C(=O)CCCn2cc(nn2)CO[C@@H]1CN(C)C(=O)Nc1ccc2c(c1)OCO2	.	.	-22	-5	.
CCOc1ccc(NC(=O)CSc2nnc(-c3ccc(C)cc3)c(-c3ccc(C)cc3)n2)cc1	2	-4	.	-9	-1
CC1=C(C)CC(C(=O)NCc2ccccn2)C(C(=O)O)C1 (stereo not drawn)	-91*	3	23	3	-4
S=C(NN=C1C2CC3CC(C2)CC1C3)Nc1ccccc1	1	3	-66*	1	-3
O=C(N/N=C/c1cc(Br)ccc1O)c1ccccc1Cl	-42*	2	19	3	-5
Cn1c(N)c(-c2ccccc2)c2ccc([N+](=O)[O-])cc2c1=O	-17	242*	-23	-9	1
O=[N+]([O-])c1cc(Cc2ccccc2)cc(C=Nc2ccc(N3CCOCC3)cc2)c1O	12	3	-67*	-5	7
CCC(C)NCCCOc1ccc(C)cc1OC (stereo not drawn)	0	0	?	-8	-10
COC(=O)N/N=C/c1cc(N=Nc2ccccc2Cl)ccc1O	0	3	-91*	-22	-4
COc1ccc(CN(C)C[C@H]2OCCCC[C@@H](C)Oc3ccc(NS(C)(=O)=O)cc3C(=O)N([C@H](C)CO)C[C@@H]2C)cc1	.	.	1	2	.
O=C(Nc1ccc(F)cc1)Nc1ccc2snnc2c1	-31*	48*	.	-4	-4
CC1(C(=O)NS(=O)(=O)c2ccccc2OC(F)(F)F)CCN1C(=O)c1ccco1 (stereo not drawn)	.	.	-60*	-6	.
Cc1ccc(NC(=O)NNC(=O)C2CC(c3cccnc3)=NO2)cc1 (stereo not drawn)	-6	5	-62*	-11	-12
CCN(C(=O)c1ccc2c(=O)n3c(nc2c1)CCCCC3)c1cc(C)ccc1C	-52*	0	.	5	-3
CCCC(C)c1oc(=O)cc(O)c1C (stereo not drawn)	.	.	-3	60*	.
Nc1nc(NCc2ccccc2)nc(NCc2ccccc2)c1[N+](=O)[O-]	33	2	7	32*	4
O=C(O)c1cc(O)c2c(c1)[C@@H]([C@H]1c3cc(C(=O)O)cc(O)c3C(=O)c3c(O[C@@H]4O[C@H](CO)[C@@H](O)[C@H](O)[C@H]4O)cccc31)c1cccc(O[C@@H]3O[C@H](CO)[C@@H](O)[C@H](O)[C@H]3O)c1C2=O	.	.	-50*	-20	.
CCCC[n+]1c2ccccc2cc2ccccc21	6	4	-94*	2	1
Cc1ccc2c(c1)C(c1ccccc1)N(C(=O)c1ccccc1F)CC(=O)N2 (stereo not drawn)	-27	7	.	7	0
O=C(c1cc2ccccc2oc1=O)N1CCN(Cc2ccc3c(c2)OCO3)CC1	1	2	-21	11	-3
CC(c1ccccc1)C1CC(=O)N(CC(=O)O)C1=O (stereo not drawn)	-32*	6	8	6	-7
Cc1cc2oc(C(=O)Nc3c(C)n(C)n(-c4ccccc4)c3=O)c(C)c2cc1C	-1	1	-19	1	-3
CCN(CC)S(=O)(=O)c1ccc(NC(=O)c2cccs2)cc1	19	2	-18	-2	0
SMILES	D1 antag	D1 ag	D3 antag	D3 ag	D1 potentiator
CC(=O)Nc1cccc(C(=O)Nc2cccc3ncccc23)c1	0	1	14	0	-4
CC(C)(C)OC(=O)NCCCC[C@@H](C(=O)NCCCCCCCCCCC(=O)N1CCN(C(=O)OC(C)(C)C)CC1)n1cc(CCO)nn1	9	4	29	38*	-4
CCOc1ccc(NC(=O)CC2C(=O)N(c3ccc(C)cc3)C(=O)N2C2CCCCC2)cc1 (stereo not drawn)	2	-1	.	-1	0
CC(C)CCN1C(=O)c2ccccc2CC1(C)C(=O)NC1CCC(C)CC1 (stereo not drawn)	-2	0	.	5	1
CCC(=O)Nc1cc(NC(=O)CSc2ncc(-c3ccc(F)cc3)n2Cc2ccco2)ccc1C	12	0	-60*	1	-4
CC(OC(=O)Cn1[nH]c(=O)c2ccccc2c1=O)C(=O)Nc1ccc(F)cc1 (stereo not drawn)	-30*	6	13	1	-7
C/C(=C\c1ccccc1)CN1CCN(C)CC1	-2	7	-56*	-5	-1
O=C(CCCN1C(=O)NC2(CCCC2)C1=O)Nc1ccc(F)cc1	-38*	0	-24	5	-7
O=C(Nc1ccccc1)NC1CCN(Cc2nnnn2C2CCCCC2)CC1	0	0	-70*	-3	-2
COc1ccc(NC(=O)CSc2nnc(NC(=O)C3CC3)s2)cc1OC	-36*	1	0	-7	-13
N#CC1=C(N)OC2=C(CN(Cc3ccccc3)C/C2=C\c2cccnc2)C1c1cccnc1 (stereo not drawn)	-30	5	20	3	-4
Cc1cc(Cl)cc(Br)c1OCCNCC(C)O (stereo not drawn)	-16	9	-71*	-13	-1
O=C(Cn1nnnc1-c1ccccc1F)Nc1ccc(F)c(F)c1	-4	-1	.	11	-1
O=C(Nc1ccc(S(=O)(=O)N2CCOCC2)cc1)c1ccc(F)cc1	5	7	3	2	-4
CCCCN(C(=O)c1ccccc1F)c1c(N)n(CCC)c(=O)[nH]c1=O	-1	1	2	33*	0
O=C(NNCS(=O)(=O)O)c1ccncc1	.	.	.	4	.
COc1cc(C(=O)NCCC(=O)NCc2cccs2)cc(OC)c1OC	.	.	-28	-10	.
CCOC(=O)C1CCN(Cc2ccc(OCc3ccccc3)cc2)CC1	-7	8	-19	-11	-5
COc1ccc(CN(C)CC(=O)NC(=O)NCc2ccccc2)c(OC)c1	-55*	-1	-20	-4	-9
CCCCCCCCCCCCCCCC(=O)OCCC1CCN(CCCN2c3ccccc3Sc3ccc(S(=O)(=O)N(C)C)cc32)CC1	.	.	.	-23	.
Cc1nc(-c2ccc([S+](=O)([O-])N3CCN([S+](=O)([O-])c4c(F)cccc4F)CC3)s2)cs1	15	1	.	.	-8
COC(=O)CSc1ncnc2c1sc1nc(N3CCOCC3)c3c(c12)CCCC3	7	1	-11	2	0
C#CCOCCOCCOCCNc1nc(N2CCOCC2)nc(N2CCN(C(=O)[C@H](CCCCN)n3cc([C@@H](N)C(C)CC)nn3)CC2)n1 (stereo partly drawn)	-35*	6	1	-39	-3

High-throughput results (PubChem BioAssay)
